# Bioassay records deposited in PubChem by National Center for Advancing Translational Sciences (NCATS).
# ELG1 genotoxic = genotoxicity induction in ELG1-luciferase HEK293T cells | HEK293T ELG1-luciferase reporter, luminescence, 16 h | Potency, µM (titrated, usually from 46 µM), without a hit: top-dose activity change, positive = activation, hits mostly activators | 1.3% of 330,000 active; note: % of control where 0% means no effect; nearly all actives have a fitted effect of over 60% in size
#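 16 hr compound incubation (37 °C, 5% CO2) of HEK293T cells carrying luciferase-tagged ELG1; luciferase then measured by ONE-Glo luminescence after 30 min at RT.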
# KinaseGlo FLuc = blocks Kinase-Glo luciferase, a counter-screen artifact; Q27757; Kinase-Glo luciferase, ATP luminescence, 8 min; Potency, µM (top dose mostly 38.3 µM), without a hit: top-dose activity change, negative = inhibition, hits mostly inhibitors; 0.28% of 200,000 active; note: % is set by controls: 0 for no effect and ±100 for the full control effect; nearly all actives have a fitted effect of over 60% in size
#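 Compounds were added to a substrate mix at pH 7.2 (50 mM imidazole, 10 uM ATP, within the enzyme's linear range), followed by Kinase-Glo detection reagent; luminescence was measured after 8 minutes at ambient temperature.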
# SMN2 splice enh = increases expression of the SMN2 splice variant. HEK293 SMN2-luciferase splicing reporter, luminescence, 30-36 h. Potency, µM (series often up to 46.1 µM), for the others: at the top dose activity change, positive = activation, actives largely listed as activators. 2.8% of 210,000 active. AID 1458; note: % of control where 0% means no effect; nearly all actives have a fitted effect of over 55% in size
#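 HEK293 cells carry an SMN2 […]–luciferase reporter in which exon 7 inclusion puts luciferase in frame. Cells were plated 10-12 h before compound addition, then incubated 30-36 h at 37C. ONE-Glo luminescence was read; sodium butyrate at 4.5 mM final served as control.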
# FLuc counter = counter-screen for miR-21 project: firefly luciferase inhibitors or activators; Potency, µM (top dose mostly 57.5 µM), for the others: at the highest dose activity change, negative = inhibition, most hits filed as inhibitors; 6.9% of 360,000 active; purified FLuc, Km substrates, luminescence inhibition;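 note: plate controls were vehicle for no effect and reference inhibitor for full effect; nearly all actives have a fitted effect of over 55% in size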
# Target sequence (P08659 whole entry, looked up): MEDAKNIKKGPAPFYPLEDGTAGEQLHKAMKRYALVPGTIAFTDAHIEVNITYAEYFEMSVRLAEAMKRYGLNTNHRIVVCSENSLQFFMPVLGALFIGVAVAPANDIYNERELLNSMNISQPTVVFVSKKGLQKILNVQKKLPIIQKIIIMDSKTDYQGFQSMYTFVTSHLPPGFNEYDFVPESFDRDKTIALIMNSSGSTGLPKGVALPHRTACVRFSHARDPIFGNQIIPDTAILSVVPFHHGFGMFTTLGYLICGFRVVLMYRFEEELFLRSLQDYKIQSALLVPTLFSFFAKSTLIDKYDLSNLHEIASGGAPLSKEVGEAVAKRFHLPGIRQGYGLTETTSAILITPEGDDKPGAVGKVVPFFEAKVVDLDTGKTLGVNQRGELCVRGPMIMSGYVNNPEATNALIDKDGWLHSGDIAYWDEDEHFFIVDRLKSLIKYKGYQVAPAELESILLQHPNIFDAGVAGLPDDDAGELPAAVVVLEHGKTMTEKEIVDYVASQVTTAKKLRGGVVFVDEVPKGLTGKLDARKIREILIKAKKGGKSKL
#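 Purified P. pyralis luciferase (10nM final) with 10uM D-luciferin and 10uM ATP (Km levels) in 50mM Tris acetate pH 7.5, 10mM Mg acetate, 0.01% Tween-20, 0.05% BSA; qHTS 6-point titration, ~60 µM downward; luminescence read.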
# Rab9 promoter act = Rab9 promoter activation | Huh7 Rab9 promoter-luciferase reporter, luminescence, 24 h | Potency, µM (titrated, usually from 9.22 µM), for the others: top-dose activation, negative = inhibition, usual class: activators | 2.8% of 320,000 active; note: % of control where 0% means no effect; nearly all actives have a fitted effect of over 60% in size
#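 Huh7 reporter line, Rab9 promoter upstream of luciferase. Compound exposure 24 h at 37 °C in reduced-serum medium with 10% FBS. Read-out: luminescence.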
# NPC1 promoter act = NPC1 promoter activation. Potency, µM (series often up to 9.22 µM), inactives show at the highest dose activation, most hits filed as activators. Huh7 NPC1 promoter luciferase reporter, 24 h. 2.4% of 320,000 active; note: % of control where 0% means no effect; nearly all actives have a fitted effect of over 60% in size
#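 Huh7 reporter cells (NPC1 promoter driving luciferase) are dosed with compound for 24 h at 37 °C, 5% CO2; luciferase detection reagent is then added and luminescence measured after 10 min at ambient temperature.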
# The depositor's hits bear a star; ? = inconclusive; nt = no result shown; [ ] = another dose, or the depositor's remark. The list is not random: actives were taken first. Their share in the collection is about 7.4%. Calls come from the whole dose curve; as a rule, active = well fitted curve in the direction sought with a large enough effect; inconclusive = small, poorly fitted or top-dose-only effect, or another doubt; inactive = no such curve, though single readings can be large; an effect the other way counts as inactive or inconclusive. Potency is the fitted concentration of half-maximal effect.
SMILES,ELG1 genotoxic,KinaseGlo FLuc,SMN2 splice enh,FLuc counter,Rab9 promoter act,NPC1 promoter act
O=C1N=C(N2C=CC(=C3C=CNC=C3)C=C2)/C(=C/N=NC(=O)c2ccccc2)S1,-1.1%,nt,nt,-4.0%,-1.9%,1.5%
CCC(Oc1ccccc1)C(=O)Nc1ccc(-c2nnc(-c3ccco3)o2)cc1 (stereo not given),11.0%,3.8%,11.2µM*,-11.5%,?,?
Clc1ccc(-n2ncc3c(NCC4CCCO4)ncnc32)cc1 (stereo not given),?,2.8%,5.01µM*,1.69µM*,0.447µM*,0.631µM*
O=C(N/N=C/c1ccsc1)c1ccc2c(c1)OCO2,?,nt,nt,3.38µM*,2.82µM*,3.55µM*
CCOC(=O)c1cnc2c(Cl)cc(Cl)cc2c1Nc1cc(C(=O)O)ccc1C,nt,nt,-6.7%,12µM*,nt,nt
O=C(CSc1nnc(-c2cccs2)o1)N1CCCCC1,9.2µM*,-5.2%,12.6µM*,21.3µM*,1.58µM*,2.51µM*
COc1cccc(C(=O)n2c(SC)nc3cc4c(cc32)OCCO4)c1,13.2%,0.2%,12.4%,13.5µM*,21.4%,17.5%
c1cncc(-c2nc3ccccc3[nH]2)c1,-1.1%,-8.6%,10.0%,?,16.1%,16.9%
CCCc1ccc2oc(C(=O)N3CCCC3)c(C)c2c1,?,nt,nt,21.3µM*,?,22.6%
N#Cc1ccc(C(=O)Nc2ccccc2-c2nc3ccccc3s2)c(F)c1,nt,nt,0.0%,-4.9%,nt,nt
CN(C)c1cc2c(c(N(C)C)c1)C(=O)c1ccccc1C2=O,3.4%,11.2µM*,-13.0%,?,?,27.5%
Clc1ccc(OCc2cn3cccnc3n2)c2ncccc12,15.8µM*,-4.4%,11.2µM*,?,?,?
CCOc1ccc(C(=O)CSc2nnc(N)s2)cc1,?,-3.7%,11.6%,13.5µM*,3.16µM*,2.51µM*
Clc1ccc(-c2cn3ncsc3n2)cc1,nt,nt,-1.5%,12µM*,nt,nt
NS(=O)(=O)c1ccc(CCNC(=O)COC(=O)CCc2c[nH]c3ccccc23)cc1,0.6%,nt,nt,nt,nt,nt
O=C(COC(=O)c1cccs1)NCC1CCCCC1,-0.3%,-3.2%,-4.7%,?,9.5%,-3.1%
O=C(CCCNC(=O)c1ccc(Cl)cc1)Nc1ccc(Br)cc1,1.3%,nt,nt,4.8%,3.0%,7.4%
Nc1nc(Nc2ccccc2)sc1C(=O)c1ccccc1,-3.2%,nt,nt,19µM*,?,2.51µM*
O=Nc1c2cc(-c3ccccc3)[nH]nc-2c2ccccc12,?,2.24µM*,0.501µM*,0.426µM*,?,3.16µM*
CC(=O)Nc1ccc2nc(-c3cccnc3)[nH]c2c1,2.4%,-8.6%,-11.9%,?,12.0%,0.3%
Cc1cccc(NC(=O)c2cnc3sc(N4CCCC4)nn3c2=O)c1C,nt,nt,nt,-0.3%,nt,nt
Cc1cccc2sc(NC(=O)Cn3c(C)csc3=O)nc12,0.3%,nt,nt,-6.1%,-5.6%,0.4%
CN1CCN(C(=O)/C(C#N)=C/c2ccc(F)cc2)CC1,10.9%,-1.0%,7.2%,5.1%,-3.1%,-16.2%
COC(=O)c1nc2ccc(N3CCOCC3)cc2c(C)c1C(=O)OC,-2.5%,-3.4%,10µM*,2.39µM*,2.82µM*,?
CC12CCC(=O)N1C(C(=O)Nc1ccc(F)cc1)CS2 (stereo not given),1.5%,nt,nt,1.4%,-0.2%,0.4%
SMILES,ELG1 genotoxic,KinaseGlo FLuc,SMN2 splice enh,FLuc counter,Rab9 promoter act,NPC1 promoter act
COc1ccccc1-c1c(C)nn2c(N3CCN(c4ccc(F)cc4)CC3)cc(C)nc12,nt,nt,nt,-0.4%,nt,nt
CCN(CC)C(=O)c1sc2c(c1C)c(=O)n(-c1ccc(OC)cc1OC)c(=O)n2CC(=O)Nc1ccccc1,nt,nt,nt,-5.3%,nt,nt
CN(C(=O)c1ccccc1)c1nc2ccccc2s1,?,-5.9%,4.47µM*,0.849µM*,0.562µM*,0.282µM*
O=C(Nc1cccc(/C=C/c2nc3ccccc3c(=O)[nH]2)c1)c1ccccc1Cl,-0.4%,nt,nt,-11.9%,?,?
O=C(OCC(=O)N1CCN(C(=O)c2ccco2)CC1)c1cn(-c2ccccc2)nc1-c1ccccc1,-4.1%,-7.5%,-10.7%,16.9µM*,-3.5%,1.5%
COc1ccc(C2NC(=O)C(C#N)=C(S)N2c2ccc(C)cc2)cc1OC (stereo not given),1.6%,-0.5%,16.9%,19µM*,-1.6%,-0.6%
COC(=O)C(=O)C/C(=N/Nc1ncnc2ccccc12)c1ccc(Cl)cc1,4.8%,nt,nt,9.53µM*,-1.3%,-7.4%
COc1cc(C(C)=O)ccc1OCc1cc(C(=O)N2CCSCC2)no1,3.3%,nt,nt,-3.0%,3.9%,9.4%
Cc1cc(C(=O)N/N=C/c2ccc(N(C)C)o2)cs1,18.3%,nt,nt,?,3.9%,0.3%
COC(C#CCCN(C)C)(c1ccccc1)c1ccccc1,-1.1%,3.4%,-0.2%,-0.1%,-5.5%,0.3%
CCC(=O)Nc1ccc(NC(=O)c2ccccc2)nc1,?,-15.2%,3.98µM*,6.01µM*,0.447µM*,1.26µM*
NC(=O)c1cc(S(=O)(=O)N2CCCC2)ccc1OCCOc1ccccc1,-5.0%,nt,nt,-9.2%,-4.3%,-5.6%
COc1ccc(CNC(=O)c2ccc(Cl)c(S(=O)(=O)N3CCOCC3)c2)cc1OC,0.5%,nt,nt,1.4%,-22.4%,-18.8%
COc1cc(OC)cc(C(=O)Nc2ccccc2C(=O)NC2CC2)c1,0.0%,nt,nt,2.0%,2.0%,0.0%
COC(=O)CCC(NC(=O)c1cc(-c2ccc3c(c2)OCCO3)oc1C)C(=O)OC (stereo not given),4.1%,-5.9%,6.3%,16.9µM*,-10.6%,-1.3%
Cc1cccc(CCNC(=O)c2cccc(N3CCCC3=O)c2)c1,?,nt,nt,10.7µM*,2.51µM*,1.41µM*
CC(=O)c1ccc(NC(=O)CN2C(=O)/C(=C/C=C/c3ccccc3)SC2=S)cc1,4.4%,1.5%,22.4%,?,3.3%,-0.6%
CCC1=[N+](CC(=O)c2ccc(C)cc2)CCn2c(C)ccc21,12.4%,-2.2%,?,-1.1%,0.891µM*,2.24µM*
N#Cc1cnn(-c2nc3sc4c(c3c(=O)[nH]2)CCCC4)c1N,8.4%,6.5%,1.8%,6.01µM*,-5.0%,18.2%
CC(C)C(NS(=O)(=O)c1cccs1)C(=O)N1CCC(C(N)=O)CC1 (stereo not given),-0.1%,nt,nt,1.9%,-2.9%,-5.1%
O=C(N/N=C/C=C\c1ccccc1[N+](=O)[O-])c1cc(-c2ccccc2)nc2ccccc12,0.1%,-7.1%,0.0%,12µM*,-5.3%,1.7%
O=C(NC(Cc1ccccc1)C(=O)O)/C(=C\c1ccccc1)NC(=O)c1ccc(Br)o1 (stereo not given),1.2%,nt,nt,7.0%,14.2%,-3.2%
O=C(NCc1ccco1)c1cc2ccccc2c(=O)o1,15.0%,nt,nt,15.1µM*,9.8%,12.5%
COc1ccc(C2c3[nH]c4ccccc4c3CCN2Cc2cccn2-c2ncccn2)cc1C (stereo not given),-5.4%,-1.8%,nt,-18.8%,-9.2%,7.8%
COc1cccc(OC)c1C(=O)Nc1ccc2c(c1)OCCO2,-1.2%,13.0%,0.6%,-0.7%,-10.7%,-1.6%
